Measurements from the supplement of paper PMC10127200.
Structures can show the parent of a compound that is named as a salt.

Tests used:
Experiment in all cases: Euclidean distance of Cell Painting phenotypic profile (signed KS, 77 features) to DMSO centroid (dimensionless distance); higher = stronger phenotypic change vs DMSO (phenoactivity)
Details in all cases: 48 h; 5 or 10 uM (library dependent)
[1] = test system: 786-O
Procedure, shortened: (§1)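 Phenoactivity is computed as Euclidean distance to the median vehicle profile. The profiles, drawn from 77 Harmony features scored as signed Kolmogorov-Smirnov statistics versus same-plate vehicle wells, were corrected for plate position, correlation-weighted and replicate-averaged at the top dose. Stained cells were imaged confocally at 20X (9 fields/well) after 48 h with library compounds at 10 or 5 uM, 0.1% DMSO final, in five cancer lines and a healthy fibroblast line.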

[2] = test system: A549
Procedure, shortened: as §1

[3] = test system: DU145
Procedure, shortened: as §1

[4] = test system: FB
Procedure, shortened: as §1

[5] = test system: HEPG2
Procedure, shortened: as §1

[6] = test system: OVCAR4
Procedure, shortened: as §1

Structure (SMILES) | Euclidean distance [1] | Euclidean distance [2] | Euclidean distance [3] | Euclidean distance [4] | Euclidean distance [5] | Euclidean distance [6]
C[C@H]1CC(=O)C[C@@H]2CC[C@H]3[C@@H]4CC[C@H](O)[C@@]4(C)CC[C@@H]3[C@]21C [Mesterolone] | 1.38 | 1.27 | 1.33 | 1.08 | 0.446 | 0.883
O=P1(NCCCl)OCCCN1CCCl (centres undefined) [Ifosfamide] | 0.866 | 0.788 | 1.12 | 0.925 | 1.13 | 1.39
C[CH2][Hg][S]c1ccccc1C(=O)[O-].[Na+] [Thimerosal] | 5.05 | 2.89 | 6.79 | 6.21 | 1.5 | 2.69
CN(C)Cc1c[nH]c2ccccc12 [Gramine] | 1.2 | 0.885 | 1.29 | 0.772 | 0.674 | 1.45
Cc1cccc(C(C)c2c[nH]cn2)c1C (centres undefined) [Medetomidine HCl] | 0.819 | 0.591 | 0.87 | 0.682 | 0.602 | 1.07
c1ccc2c(c1)Sc1ccccc1N2CC1CN2CCC1CC2 (centres undefined) [Mequitazine] | 2.14 | 1.44 | 1.35 | 2.64 | 2.43 | 1.19
COc1ccc2c(c1)[nH]c1c(C)nccc12 [Harmine hydrochloride] | 1.41 | 1.17 | 1.13 | 1.58 | 1.06 | 1.25
CN1C(=O)COc2c(C(=O)NC3CN4CCC3CC4)cc(Cl)cc21 (centres undefined) [Azasetron HCl] | 0.735 | 0.632 | 0.582 | 0.666 | 0.533 | 0.74
CCCCCCC(=O)O[C@H]1CC[C@H]2[C@@H]3CCC4=CC(=O)CC[C@]4(C)[C@H]3CC[C@]12C [Testosterone Enanthate] | 0.918 | 0.756 | 0.828 | 0.666 | 0.553 | 1.49
NC(=O)CN1CC(O)CC1=O (centres undefined) [Oxiracetam] | 1.07 | 0.677 | 0.989 | 1.39 | 0.778 | 0.764
CCCN1C[C@H](CSC)C[C@@H]2c3cccc4[nH]cc(c34)C[C@H]21 [Pergolide Mesylate] | 1.01 | 1.03 | 1.06 | 0.928 | 0.589 | 1.71
N[C@@H](Cc1ccc(N(CCCl)CCCl)cc1)C(=O)O [Melphalan] | 2.91 | 2.76 | 1.19 | 2.75 | 2.72 | 2.13
CC(Cc1ccc(O)cc1)NCC(O)c1cc(O)cc(O)c1 (centres undefined) [Fenoterol hydrobromide] | 0.772 | 0.319 | 0.524 | 0.734 | 0.461 | 0.781
CC(=O)O[C@H]1CC[C@H]2[C@@H]3CCC4=CC(=O)CCC4=C3C=C[C@]12C [Trenbolone acetate] | 0.864 | 0.493 | 1.04 | 0.72 | 1.19 | 0.778
C[C@]12CC[C@H](O)C[C@H]1CC[C@@H]1[C@@H]2C[C@@H](O)[C@]2(C)[C@@H](C3=CC(=O)OC3)CC[C@]12O [Digoxigenin] | 6.59 | 5.09 | 7.21 | 3.92 | 3.09 | 5.51
CN[C@@H]1[C@@H](O)[C@@H](O[C@@H]2[C@@H](O)[C@H](O[C@H]3O[C@H](CN)CC[C@H]3N)[C@@H](N)C[C@H]2N)OC[C@]1(C)O.CN[C@@H]1[C@@H](O)[C@@H](O[C@@H]2[C@@H](O)[C@H](O[C@H]3O[C@H]([C@@H](C)N)CC[C@H]3N)[C@@H](N)C[C@H]2N)OC[C@]1(C)O.CN[C@@H]1[C@@H](O)[C@@H](O[C@@H]2[C@@H](O)[C@H](O[C@H]3O[C@H]([C@@H](C)NC)CC[C@H]3N)[C@@H](N)C[C@H]2N)OC[C@]1(C)O [Gentamicin Sulfate] | 1.29 | 1.18 | 1.22 | 0.978 | 0.832 | 1.02
CC(NC(C)(C)C)C(=O)c1cccc(Cl)c1 (centres undefined) [Amfebutamone HCl] | 1.4 | 1.06 | 0.536 | 1.05 | 0.846 | 1.45
CNCC(=O)c1ccc(O)c(O)c1 [Adrenalone HCl] | 1.06 | 0.418 | 1.18 | 1.16 | 0.892 | 0.981
O=C(C[S+]([O-])C(c1ccccc1)c1ccccc1)NO (centres undefined) [Adrafinil] | 1.35 | 0.729 | 0.936 | 0.942 | 0.585 | 1.57
C[N+](C)(C)CCCCCCCCCC[N+](C)(C)C [Decamethonium Bromide] | 0.57 | 0.939 | 0.691 | 0.466 | 0.483 | 1.05
COC[C@H]1OC(=O)c2coc3c2[C@@]1(C)C1=C(C3=O)[C@@H]2CCC(=O)[C@@]2(C)C[C@H]1OC(C)=O [Wortmannin] | 1.37 | 1.06 | 1.2 | 2.24 | 0.655 | 1.14
CC(C)(C)NCC(O)c1ccccc1Cl (centres undefined) [Tulobuterol hydrochloride] | 0.975 | 0.768 | 0.82 | 0.711 | 0.75 | 1.75
CN1CCC(C(=O)c2cccc(NC(=O)c3c(F)cc(F)cc3F)n2)CC1 [Lasmiditan succinate] | 1.46 | 0.669 | 1.83 | 0.918 | 0.782 | 1.39
C[C@@H]1CC[C@H]2[C@@H](C)C(=O)O[C@@H]3O[C@@]4(C)CC[C@@H]1[C@]32OO4 [Artemisinin] | 1.18 | 1.01 | 1.43 | 0.903 | 1.24 | 1.25
